# Experimental data published in PubChem BioAssay.
# Active and inactive are the calls of the source.
# Tests used:
# Albumin (Bos taurus) = Albumin (Bos taurus) (UniProt P02769); assay: bovine serum albumin binders on microarray, profiling panel, artefact control for SMM control protein annotation, biochemical, small-molecule microarray, Alexa647 label, 635/667 nm fluorescence (AID 1118); conditions: BSA-A647 binding, fluorescence 635 nm, higher = more signal;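 note: score merges 667 nm emission intensity and signal-to-noise per printed compound spot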
# Sequence of Albumin (Bos taurus) (P02769 whole entry, looked up): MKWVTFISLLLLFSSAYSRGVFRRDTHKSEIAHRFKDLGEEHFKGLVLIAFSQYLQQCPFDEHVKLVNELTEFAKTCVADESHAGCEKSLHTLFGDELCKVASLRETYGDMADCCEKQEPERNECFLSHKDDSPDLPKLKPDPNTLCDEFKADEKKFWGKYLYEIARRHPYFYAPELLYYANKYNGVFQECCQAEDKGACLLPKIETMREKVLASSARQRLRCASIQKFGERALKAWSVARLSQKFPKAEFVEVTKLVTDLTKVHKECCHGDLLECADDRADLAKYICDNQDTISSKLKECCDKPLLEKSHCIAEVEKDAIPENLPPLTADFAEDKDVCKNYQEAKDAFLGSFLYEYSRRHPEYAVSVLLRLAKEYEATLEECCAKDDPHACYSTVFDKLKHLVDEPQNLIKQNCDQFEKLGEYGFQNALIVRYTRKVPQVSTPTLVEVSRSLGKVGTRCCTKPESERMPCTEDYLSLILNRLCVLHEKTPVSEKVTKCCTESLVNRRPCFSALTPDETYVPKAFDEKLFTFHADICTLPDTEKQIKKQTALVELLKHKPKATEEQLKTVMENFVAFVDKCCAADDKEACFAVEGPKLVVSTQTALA
# [1] = small-molecule microarray binders of probe aXIP, primary screen, biochemical, NeuroSMM set, 635/667 nm fluorescence (AID 1119); conditions: higher = more signal, called active from +8 up or from −8 down;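 note: probe is the protein aXip251-270 applied at 1 µg/mL to compound-printed slides; binding of probe to printed compounds measured as 667 nm fluorescence plus signal to noise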
# [2] = small-molecule binders of probe aNOTCH3, primary screen, biochemical, small-molecule microarray, 635/667 nm fluorescence (AID 1120); conditions: higher = more signal;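 note: probe is a biotin-tagged antibody raised against NOTCH3 rather than NOTCH3 protein; score merges spot fluorescence near 667 nm with spot signal to noise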
# [3] = small-molecule binders of probe aNOTCH2, primary screen, biochemical, small-molecule microarray, 635/667 nm fluorescence (AID 1121); conditions: higher = more signal;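 note: score merges feature fluorescence read at 667 nm with its signal to noise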
# [4] = molecular target: Carbonic anhydrase 2 (Homo sapiens) (UniProt P00918); assay: CAII small-molecule binders, profiling panel, biochemical, small-molecule microarray, Alexa647-labelled CAII (AID 1122); conditions: CAII-A647 binding fluorescence, higher = more signal
# [5] = COS7 lysate on small-molecule microarray, probe aHis, 635 nm (AID 1123); conditions: COS7 cell lysate, fluorescence, higher = more signal;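 note: z-score combines 667nm fluorescence intensity with signal-to-noise per printed compound spot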
# [6] = compound binding in COS7 lysate, probe aLAP1, primary screen, cell lysate, small-molecule microarray (AID 1124); conditions: probe aLAP1, fluorescence, higher = more signal;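 note: lysate comes from COS7 cells expressing LAP1 and is applied at 0.3 µg/mL; score merges spot fluorescence near 667 nm with signal-to-noise over triplicate slides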
# Sam68 (KHDRBS1) = assay: Sam68 small-molecule binders, primary screen, biochemical, small-molecule microarray, 635 nm fluorescence (AID 1125); conditions: small-molecule microarray binding, higher = more signal;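 note: score merges 667 nm channel intensity with signal to noise over triplicate slides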
# [7] = system: Chordin-like protein 2 (CHRDL2); assay: CHRDL2 small-molecule binders, primary screen, biochemical, small-molecule microarray, 635 nm fluorescence (AID 1126); conditions: small-molecule microarray binding, fluorescence 635 nm; higher = more signal;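 note: printed compound slides probed with Chrdl2 protein at 4 µg/mL for 1 h at 4 C; score merges 667 nm emission intensity with signal to noise over three replicate slides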
# [8] = molecular target: Concanavalin-A (Canavalia ensiformis) (UniProt P02866); assay: ConA small-molecule binders, primary screen, artefact control for SMM control protein annotation, biochemical, small-molecule microarray, Alexa647 label, 635 nm (AID 1127); conditions: ConA-A647 binding fluorescence, higher = more signal;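 note: z combines 667 nm emission intensity with signal-to-noise across three replicate slides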
# Sequence of Concanavalin-A (Canavalia ensiformis) (P02866 whole entry, looked up): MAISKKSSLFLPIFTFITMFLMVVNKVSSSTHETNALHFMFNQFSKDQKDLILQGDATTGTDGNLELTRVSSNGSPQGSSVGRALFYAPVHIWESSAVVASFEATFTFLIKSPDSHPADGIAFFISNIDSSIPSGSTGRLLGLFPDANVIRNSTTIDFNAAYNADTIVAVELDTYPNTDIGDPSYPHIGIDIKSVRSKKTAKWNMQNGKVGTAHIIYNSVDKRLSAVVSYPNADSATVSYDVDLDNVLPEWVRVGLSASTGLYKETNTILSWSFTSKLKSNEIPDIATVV
# [9] = anti-His antibody binders, primary screen, artefact control for SMM control protein annotation, biochemical, small-molecule microarray, 635 nm fluorescence (AID 1128); conditions: anti-His Alexa647 antibody binding, higher = more signal;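 note: score merges feature fluorescence with signal-to-noise for each printed compound spot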
# [10] = system: Human papillomavirus type 1a E7 protein (residues 1-88); assay: HPV1a E7 small-molecule binders, primary screen, biochemical, small-molecule microarray, residues 1-88, 635 nm (AID 1129); conditions: small-molecule microarray binding, fluorescence 635 nm; higher = more signal
# [11] = molecular target: Focal adhesion kinase 1 (Homo sapiens) (UniProt Q05397); assay: small-molecule microarray binders of FAK, primary screen, biochemical, 635/667 nm fluorescence, BSA, DTT (AID 1130); conditions: PTK2 binding, 635 nm fluorescence, higher = more signal;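 note: composite of spot emission at 667 nm and signal to noise over triplicate slides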
# Sequence of Focal adhesion kinase 1 (Homo sapiens) (Q05397 whole entry, looked up): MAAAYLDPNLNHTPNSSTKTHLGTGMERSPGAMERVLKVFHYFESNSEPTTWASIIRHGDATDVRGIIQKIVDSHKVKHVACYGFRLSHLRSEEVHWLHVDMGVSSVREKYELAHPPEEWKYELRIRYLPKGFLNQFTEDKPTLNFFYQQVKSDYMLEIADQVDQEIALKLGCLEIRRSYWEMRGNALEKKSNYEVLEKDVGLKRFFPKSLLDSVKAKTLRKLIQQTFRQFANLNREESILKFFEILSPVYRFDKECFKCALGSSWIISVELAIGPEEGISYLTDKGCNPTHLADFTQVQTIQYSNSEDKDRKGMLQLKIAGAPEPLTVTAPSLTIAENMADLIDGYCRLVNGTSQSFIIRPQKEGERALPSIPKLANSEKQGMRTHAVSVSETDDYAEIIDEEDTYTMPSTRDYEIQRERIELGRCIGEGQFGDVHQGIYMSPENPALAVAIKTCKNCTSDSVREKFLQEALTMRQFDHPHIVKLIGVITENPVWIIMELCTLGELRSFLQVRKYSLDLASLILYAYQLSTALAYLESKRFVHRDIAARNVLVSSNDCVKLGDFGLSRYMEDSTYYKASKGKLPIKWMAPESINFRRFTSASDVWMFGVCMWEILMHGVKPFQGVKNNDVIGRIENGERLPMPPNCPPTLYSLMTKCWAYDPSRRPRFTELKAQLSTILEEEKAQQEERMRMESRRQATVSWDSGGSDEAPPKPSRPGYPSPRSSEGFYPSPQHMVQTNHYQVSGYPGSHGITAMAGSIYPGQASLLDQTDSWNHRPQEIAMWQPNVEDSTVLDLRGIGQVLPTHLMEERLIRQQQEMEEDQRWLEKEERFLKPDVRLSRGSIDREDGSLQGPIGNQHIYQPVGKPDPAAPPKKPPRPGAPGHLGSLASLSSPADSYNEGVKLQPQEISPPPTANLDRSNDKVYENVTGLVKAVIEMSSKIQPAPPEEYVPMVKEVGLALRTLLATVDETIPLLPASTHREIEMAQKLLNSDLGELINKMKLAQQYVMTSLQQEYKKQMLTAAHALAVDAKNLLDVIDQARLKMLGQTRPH
# [12] = system: Fibrinogen (Alexa647-labelled); assay: fibrinogen binders on compound microarrays, profiling panel, artefact control for SMM control-protein annotation, biochemical, small-molecule microarray, 635/667 nm fluorescence (AID 1131); conditions: fibrinogen-A647 binding fluorescence, higher = more signal;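 note: z-score merges 667 nm fluorescence with per-spot signal-to-noise over triplicate slides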
# [13] = molecular target: Follistatin (Homo sapiens) (UniProt P19883); assay: follistatin binders on small-molecule microarrays, primary screen, biochemical, small-molecule microarray, 635/667 nm fluorescence (AID 1132); conditions: FST binding, 635 nm fluorescence, higher = more signal
# Sequence of Follistatin (Homo sapiens) (P19883 whole entry, looked up): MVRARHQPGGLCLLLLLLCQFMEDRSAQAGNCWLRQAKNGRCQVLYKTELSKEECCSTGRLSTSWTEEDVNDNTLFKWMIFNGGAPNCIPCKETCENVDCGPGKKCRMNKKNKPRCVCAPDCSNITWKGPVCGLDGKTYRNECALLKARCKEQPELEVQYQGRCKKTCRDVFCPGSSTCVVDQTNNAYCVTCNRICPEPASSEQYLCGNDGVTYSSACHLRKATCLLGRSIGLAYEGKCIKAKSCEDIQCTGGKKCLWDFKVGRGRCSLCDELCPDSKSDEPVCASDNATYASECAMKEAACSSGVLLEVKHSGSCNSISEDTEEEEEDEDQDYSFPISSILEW
# [14] = molecular target: Fibroblast growth factor 2 (Homo sapiens) (UniProt P09038); assay: FGF2 binders on small-molecule microarrays, primary screen, biochemical, small-molecule microarray, 635/667 nm fluorescence (AID 1133); conditions: small-molecule microarray binding, FGF2, fluorescence 635/667; higher = more signal
# Sequence of Fibroblast growth factor 2 (Homo sapiens) (P09038 whole entry, looked up): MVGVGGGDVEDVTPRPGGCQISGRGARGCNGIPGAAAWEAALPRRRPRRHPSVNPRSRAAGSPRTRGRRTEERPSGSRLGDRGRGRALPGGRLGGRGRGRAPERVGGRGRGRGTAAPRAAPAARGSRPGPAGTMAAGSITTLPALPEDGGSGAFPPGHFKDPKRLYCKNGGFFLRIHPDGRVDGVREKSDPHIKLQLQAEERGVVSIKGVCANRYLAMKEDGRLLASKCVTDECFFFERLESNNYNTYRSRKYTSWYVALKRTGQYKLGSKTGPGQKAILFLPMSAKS
# [15] = mitochondrial membrane potential change in A549 cells, profiling panel, cell-based, JC-1 fluorescence, basal, 24 h, 100 nL (AID 1138); conditions: higher = more signal;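 note: A549 lung adenocarcinoma cells under basal conditions with no added stimulus; test concentration not given here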
# Lefty1 = Lefty1 binders on small-molecule microarrays, primary screen, biochemical, small-molecule microarray, 635/667 nm fluorescence (AID 1139); conditions: small-molecule microarray binding, fluorescence 635/667; higher = more signal
# [16] = system: wheat germ agglutinin (Triticum aestivum), Alexa647-labelled; assay: wheat germ agglutinin binders on compound microarrays, profiling panel, artefact control for SMM control-protein annotation, biochemical, small-molecule microarray, 635/667 nm fluorescence (AID 1140); conditions: WGA-A647 binding, 635 nm fluorescence, higher = more signal;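 note: score merges 667 nm feature emission with signal to noise over triplicate slides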
# [17] = molecular target: Luciferin 4-monooxygenase (Photinus pyralis) (UniProt P08659); assay: firefly luciferase enzyme inhibitors, primary screen, biochemical, luminescence, purified enzyme, 2006 set (AID 1141); conditions: SteadyGlo luminescence, 30 min, higher = more signal, called active from +8 up or from −8 down;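 note: cell-free assay with purified firefly luciferase at 100 ng per well in PBS; test concentration not given here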
# Sequence of Luciferin 4-monooxygenase (Photinus pyralis) (P08659 whole entry, looked up): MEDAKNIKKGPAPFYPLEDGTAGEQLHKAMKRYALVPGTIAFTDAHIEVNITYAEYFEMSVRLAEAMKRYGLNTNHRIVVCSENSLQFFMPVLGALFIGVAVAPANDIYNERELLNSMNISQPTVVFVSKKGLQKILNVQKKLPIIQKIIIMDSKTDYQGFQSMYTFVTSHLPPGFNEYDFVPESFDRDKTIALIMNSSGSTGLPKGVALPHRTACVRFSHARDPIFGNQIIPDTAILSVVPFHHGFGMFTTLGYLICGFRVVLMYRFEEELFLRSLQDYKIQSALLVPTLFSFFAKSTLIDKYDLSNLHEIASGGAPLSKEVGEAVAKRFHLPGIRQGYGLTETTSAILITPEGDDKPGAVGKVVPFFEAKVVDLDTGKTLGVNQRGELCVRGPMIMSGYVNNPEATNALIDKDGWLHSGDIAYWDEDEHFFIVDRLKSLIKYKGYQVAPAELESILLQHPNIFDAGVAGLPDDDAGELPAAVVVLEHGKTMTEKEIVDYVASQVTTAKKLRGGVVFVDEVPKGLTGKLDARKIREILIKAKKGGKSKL
Structure (SMILES),composite z-score (Albumin (Bos taurus)),composite Z-score [1],composite z-score [2],composite z-score [3],composite z-score [4],composite z-score [5],composite z-score [6],composite z-score (Sam68 (KHDRBS1)),composite z-score [7],composite z-score [8],composite z-score [9],composite z-score [10],composite z-score [11],composite z-score [12],composite z-score [13],composite z-score [14],z-score [15],composite z-score (Lefty1),composite z-score [16],z-score [17]
CC(C)=NOC(C)CN1CCCc2nc(C)c(C)cc21 (stereo not given),0.297,0.672 (inactive),0.0482,0.0037,0.449,1.31,1.37,0.669,0.74,0.788,-0.0115,0.964,0.232,0.484,0.724,0.753,0.354,0.947,0.323,0.57 (inactive)
O=C1[C@H]2[C@H]3[C@H](O)[C@H](O)CC(=NO[C@@H]4O[C@H](CO)[C@@H](O)[C@H](O)[C@H]4O)[C@H]3CC[C@H]2C(=O)N1C[C@@H]1CCCO1,-0.011,0.274 (inactive),-0.136,-0.0101,-0.408,-0.686,0.041,0.155,0.109,-0.391,-0.0286,-0.178,-0.159,0.333,-0.438,0.182,-0.222,0.0013,-0.442,0.569 (inactive)
CCN(CC)CC(O)CN1CCCCc2nc(C)c(C)cc21 (stereo not given),0.401,-0.336 (inactive),0.0026,-0.195,0.367,0.243,-0.072,0.334,0.468,0.363,1,0.546,-0.0492,0.0982,0.355,0.639,1.09,0.516,0.944,-1.12 (inactive)
O=C1C=C[C@@H](O)[C@@H]2[C@@H]3C(=O)N(c4cccc(Oc5ccccc5)c4)C(=O)[C@@H]3CC[C@@H]12,0.0329,-0.554 (inactive),-0.132,-0.176,-0.0169,-0.55,-0.239,0.184,0.417,0.19,0.959,0.548,-0.183,-0.127,0.464,-0.196,-0.774,0.478,0.228,-0.57 (inactive)
O=C1[C@H]2[C@H]3[C@H](O)[C@H](O)CC(=NO[C@@H]4O[C@H](CO)[C@@H](O)[C@H](O)[C@H]4O)[C@H]3CC[C@H]2C(=O)N1c1ccc(F)cc1F,-0.168,-0.463 (inactive),0.196,-0.177,-0.556,-0.258,0.0482,1.07,-0.819,-1.06,-1.26,-0.162,0.633,0.192,-1.22,0.502,-0.352,-0.152,-0.052,1.42 (inactive)
CCCCOC(OCCCC)C(O)CSc1ccc2ccccc2c1 (stereo not given),-0.196,-0.444 (inactive),0.0669,-0.0682,0.028,0.125,-0.0593,1.02,0.537,0.196,0.147,0.776,0.0661,0.329,0.586,0.296,0.428,0.489,0.264,-0.842 (inactive)
O=C1C[C@@H](O)[C@@H](O)[C@@H]2[C@@H]3C(=O)N(Cc4ccccc4)C(=O)[C@@H]3CC[C@H]12,-0.0028,-0.082 (inactive),0.111,-0.107,0.213,-0.0842,0.23,0.184,0.415,0.941,0.0747,0.467,0.141,0.872,0.967,0.347,-0.579,0.329,0.565,0.675 (inactive)
COc1ccc(OC[C@@H](CO)OC)cc1,-0.151,0.675 (inactive),-0.0865,-0.118,-0.148,-0.206,-0.295,0.14,0.175,0.0261,0.324,0.0896,0.172,0.227,0.649,0.205,0.754,0.356,-0.254,-0.531 (inactive)
CCCNC(=O)OC[C@H]1O[C@H](CCON=C2C[C@@H](O)[C@@H](O)[C@@H]3[C@@H]4C(=O)N(CC)C(=O)[C@@H]4CC[C@@H]23)C=C[C@@H]1Oc1ccc(OC)cc1,0.148,-0.477 (inactive),0.217,-0.136,0.575,0.572,0.73,1.32,0.929,0.728,1.44,0.94,0.158,0.946,1.14,0.622,-0.517,1.3,0.697,0.321 (inactive)
